In PubChem BioAssay:
The source made the active and inactive calls. Unless noted, how the calls were made is not given here.

Test system: not listed separately
Test: cytosolic pH regulators acting via V-ATPase – S. cerevisiae, pHLuorin, HTS validation (AID 504600; in the data active means response above about 15%;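 further: plate controls were DMSO for no effect and reference compound for full effect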)
Details: V-ATPase proton transport, at 10 µM, active compounds read high

| Structure (SMILES) | response |
| --- | --- |
| CCC(COC(=O)c1cc(OC)c(OC)c(OC)c1)(c1ccccc1)N(C)C (stereo not given) | -2.48% (inactive) |
| Nc1ccc([As](=O)(O)O)cc1 | -3.63% (inactive) |
| CCCC(C)(COC(N)=O)COC(=O)NC(C)C (stereo not given) | 9.22% (inactive) |
| c1cnc2c(c1)ccc1ncccc12 | 21.4% (active) |
| NCCc1ccc(O)cc1 | 5.09% (inactive) |
| C[C@]12CC[C@@H]3c4ccc(O)c(O)c4CC[C@H]3[C@@H]1CC[C@@H]2O | -0.32% (inactive) |
| CC(CCc1ccccc1)NC(C)C(O)c1ccc(O)cc1 (stereo not given) | 5.84% (inactive) |
| Clc1ccc(COC(Cn2ccnc2)c2ccc(Cl)cc2Cl)c(Cl)c1 (stereo not given) | 75% (active) |
| CC12CN3CC(c4ccccc4)(CN(C1)C31CCCCC1)C2=O | 0.31% (inactive) |
| c1ccc2c(c1)OCC(C1=NCCN1)O2 (stereo not given) | 3.01% (inactive) |
| COc1cc(/C=C2\C(=O)NC(=O)N(c3ccccc3)C2=O)c([N+](=O)[O-])cc1OC | 3.62% (inactive) |
| CC12CCC3C(CC=C4CC5(CCC43C)OCCO5)C1CCC2=O (stereo not given) | 0.24% (inactive) |
| COc1ccc2c3c([nH]c2c1)C(C)=NCC3 | -11.3% (inactive) |
| CCCC(=O)OCC[N+](C)(C)C | 5.81% (inactive) |
| C[C@]12CCC(=O)C=C1CC[C@@H]1[C@@H]2C(=O)C[C@]2(C)C(=O)CC[C@@H]12 | -0.42% (inactive) |
| Cc1nc2ccccc2c(=O)n1-c1ccc(C(=O)O)cc1 | -10.1% (inactive) |
| Cc1c2ccncc2c(C)c2c1[nH]c1ccccc12 | -2.57% (inactive) |
| CC/C(=C\C=C\[C@@H]1C=C[C@@H]2CCC[C@H]2[C@@H]1C(=O)c1ccc[nH]1)[C@@H]1O[C@@H]([C@@H](C)C(=O)O)CC[C@@H]1C | -0.4% (inactive) |
| C[C@]12CCC(=O)C(O)=C1CC[C@@H]1[C@@H]2CC[C@]2(C)C(=O)CC[C@@H]12 | -1.14% (inactive) |
| CN1[C@@H]2CC[C@H]1CC(OC(=O)C1C=Nc3ccccc31)C2 (stereo not given in full) | -15% (inactive) |
| O=C1CSC2N1CCNC21CCCCC1 (stereo not given) | 2.26% (inactive) |
| C[C@H]1CCCC(=O)CCCCCc2cc(O)cc(O)c2C(=O)O1 | 6% (inactive) |
| CC(=O)Nc1cc([As](=O)(O)O)ccc1O | 1.26% (inactive) |
| NCC(O)c1ccc(O)cc1 (stereo not given) | 2.02% (inactive) |

Test system: anti-desmoglein-3 scFv antibody binding to human DSG3
Test: blockers of pathogenic pemphigus antibody–desmoglein-3 binding – biochemical, validation compound set, bead-based, flow cytometry, pilot screen (AID 588368;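 active means binding below the plate cutoff, the plate median minus 3 SD, with a reading above zero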;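 further: signal is the median channel fluorescence of bead-bound GFP antibody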)
Details: Protein G beads, DSG3-Fc, scFv-GFP binding, at 10 µM, active compounds read low

| Structure (SMILES) | binding (% of control) |
| --- | --- |
| CCC(COC(=O)c1cc(OC)c(OC)c(OC)c1)(c1ccccc1)N(C)C (stereo not given) | 98.7% (inactive) |
| Nc1ccc([As](=O)(O)O)cc1 | 99.6% (inactive) |
| CCCC(C)(COC(N)=O)COC(=O)NC(C)C (stereo not given) | 101% (inactive) |
| c1cnc2c(c1)ccc1ncccc12 | 102% (inactive) |
| NCCc1ccc(O)cc1 | 107% (inactive) |
| C[C@]12CC[C@@H]3c4ccc(O)c(O)c4CC[C@H]3[C@@H]1CC[C@@H]2O | 108% (inactive) |
| CC(CCc1ccccc1)NC(C)C(O)c1ccc(O)cc1 (stereo not given) | 95.4% (inactive) |
| Clc1ccc(COC(Cn2ccnc2)c2ccc(Cl)cc2Cl)c(Cl)c1 (stereo not given) | 104% (inactive) |
| CC12CN3CC(c4ccccc4)(CN(C1)C31CCCCC1)C2=O | 99.5% (inactive) |
| c1ccc2c(c1)OCC(C1=NCCN1)O2 (stereo not given) | 99.6% (inactive) |
| COc1cc(/C=C2\C(=O)NC(=O)N(c3ccccc3)C2=O)c([N+](=O)[O-])cc1OC | 105% (inactive) |
| CC12CCC3C(CC=C4CC5(CCC43C)OCCO5)C1CCC2=O (stereo not given) | 108% (inactive) |
| COc1ccc2c3c([nH]c2c1)C(C)=NCC3 | 172% (inactive) |
| CCCC(=O)OCC[N+](C)(C)C | 108% (inactive) |
| C[C@]12CCC(=O)C=C1CC[C@@H]1[C@@H]2C(=O)C[C@]2(C)C(=O)CC[C@@H]12 | 99.9% (inactive) |
| Cc1nc2ccccc2c(=O)n1-c1ccc(C(=O)O)cc1 | 101% (inactive) |
| Cc1c2ccncc2c(C)c2c1[nH]c1ccccc12 | 180% (inactive) |
| CC/C(=C\C=C\[C@@H]1C=C[C@@H]2CCC[C@H]2[C@@H]1C(=O)c1ccc[nH]1)[C@@H]1O[C@@H]([C@@H](C)C(=O)O)CC[C@@H]1C | 107% (inactive) |
| C[C@]12CCC(=O)C(O)=C1CC[C@@H]1[C@@H]2CC[C@]2(C)C(=O)CC[C@@H]12 | 110% (inactive) |
| CN1[C@@H]2CC[C@H]1CC(OC(=O)C1C=Nc3ccccc31)C2 (stereo not given in full) | 93.3% (inactive) |
| O=C1CSC2N1CCNC21CCCCC1 (stereo not given) | 112% (inactive) |
| C[C@H]1CCCC(=O)CCCCCc2cc(O)cc(O)c2C(=O)O1 | 106% (inactive) |
| CC(=O)Nc1cc([As](=O)(O)O)ccc1O | 101% (inactive) |
| NCC(O)c1ccc(O)cc1 (stereo not given) | 103% (inactive) |

Test system: Botulinum neurotoxin type F light chain protease (Clostridium botulinum)
Test: Clostridium botulinum type F light chain protease inhibitors, microsphere substrate cleavage, validation (AID 588459)
Details: multiplex microsphere protease substrate cleavage assay, flow cytometry; at 10 µM; active compounds read high

| Structure (SMILES) | inhibition |
| --- | --- |
| CCC(COC(=O)c1cc(OC)c(OC)c(OC)c1)(c1ccccc1)N(C)C (stereo not given) | -3.5% (inactive) |
| Nc1ccc([As](=O)(O)O)cc1 | -3.5% (inactive) |
| c1cc(-c2ccncc2)ccn1 | 0.7% (inactive) |
| CN1CCN2c3ccccc3Cc3ccccc3C2C1 (stereo not given) | 0.3% (inactive) |
| CCCC(C)(COC(N)=O)COC(=O)NC(C)C (stereo not given) | 0.5% (inactive) |
| c1cnc2c(c1)ccc1ncccc12 | -4.1% (inactive) |
| NCCc1ccc(O)cc1 | 5.4% (inactive) |
| Cc1cc(NS(=O)(=O)c2ccc(N)cc2)no1 | 0% (inactive) |
| C[C@]12CC[C@@H]3c4ccc(O)c(O)c4CC[C@H]3[C@@H]1CC[C@@H]2O | 0.2% (inactive) |
| NC(N)=NC(N)=NCCc1ccccc1 | -1% (inactive) |
| CC(CCc1ccccc1)NC(C)C(O)c1ccc(O)cc1 (stereo not given) | -3.5% (inactive) |
| Clc1ccc(COC(Cn2ccnc2)c2ccc(Cl)cc2Cl)c(Cl)c1 (stereo not given) | 0.4% (inactive) |
| CC12CN3CC(c4ccccc4)(CN(C1)C31CCCCC1)C2=O | 2.1% (inactive) |
| c1ccc2c(c1)OCC(C1=NCCN1)O2 (stereo not given) | -2.1% (inactive) |
| COc1cc(/C=C2\C(=O)NC(=O)N(c3ccccc3)C2=O)c([N+](=O)[O-])cc1OC | -4.1% (inactive) |
| CCC1(c2ccccc2)C(=O)NCNC1=O | 0% (inactive) |

| Structure (SMILES) | inhibition |
| --- | --- |
| CC12CCC3C(CC=C4CC5(CCC43C)OCCO5)C1CCC2=O (stereo not given) | 4.6% (inactive) |
| CNC[C@H](O)c1cccc(O)c1 | 1.5% (inactive) |
| COc1ccc2c3c([nH]c2c1)C(C)=NCC3 | -22.6% (inactive) |
| CCCC(=O)OCC[N+](C)(C)C | -3.8% (inactive) |
| C[C@]12CCC(=O)C=C1CC[C@@H]1[C@@H]2C(=O)C[C@]2(C)C(=O)CC[C@@H]12 | -1.7% (inactive) |
| NC(N)=NC(=O)c1nc(Cl)c(N)nc1N | -3.3% (inactive) |
| Cc1nc2ccccc2c(=O)n1-c1ccc(C(=O)O)cc1 | 0.9% (inactive) |
| Cn1c(=O)c2[nH]cnc2n(C)c1=O | 2.7% (inactive) |
| Cc1c2ccncc2c(C)c2c1[nH]c1ccccc12 | 2.4% (inactive) |
| CC/C(=C\C=C\[C@@H]1C=C[C@@H]2CCC[C@H]2[C@@H]1C(=O)c1ccc[nH]1)[C@@H]1O[C@@H]([C@@H](C)C(=O)O)CC[C@@H]1C | 1.9% (inactive) |
| C[C@]12CCC(=O)C(O)=C1CC[C@@H]1[C@@H]2CC[C@]2(C)C(=O)CC[C@@H]12 | 0.8% (inactive) |
| CN1[C@@H]2CC[C@H]1CC(OC(=O)C1C=Nc3ccccc31)C2 (stereo not given in full) | 1.4% (inactive) |
| O=C1CSC2N1CCNC21CCCCC1 (stereo not given) | -1% (inactive) |
| C[C@H]1CCCC(=O)CCCCCc2cc(O)cc(O)c2C(=O)O1 | -0.4% (inactive) |
| CC(=O)Nc1cc([As](=O)(O)O)ccc1O | 1% (inactive) |
| NCC(O)c1ccc(O)cc1 (stereo not given) | 1.9% (inactive) |
